# In PubChem BioAssay (Tox21):
# Inconclusive results are not listed. Entries that show only a call come without a potency. Activity calls are given as the source filed them. Unless noted, calls come from the whole dose curve.
# Legend:
# [1] = Nuclear factor erythroid 2-related factor 2/antioxidant responsive element (Nrf2/ARE) small molecule agonists: qHTS cell viability counter screen in human keratinocytes (AID 1919968; active = well fitted cell-killing curve with a large enough effect in the repeat runs; note: nearly all actives have a fitted effect of over 55% in size; note: potency is the fitted concentration of half-maximal effect)
# How it was run: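 Stably transfected HaCaT (KeratinoSens), 1,500/well. Test agents in DMSO were applied for 23 h, 37 C/5% CO2. CellTiter-Fluor was incubated 1 h before the fluorescence read.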
# [2] = Nuclear factor erythroid 2-related factor 2/antioxidant responsive element (Nrf2/ARE) small molecule agonists: luciferase reporter gene qHTS assay in human keratinocytes (AID 1919969); note: nearly all actives have a fitted effect of over 35% in size; note: potency is the fitted concentration of half-maximal effect
# [3] = molecular target: Gonadotropin-releasing hormone receptor (Homo sapiens) (UniProt P30968); test: Human gonadotropin-releasing hormone receptor (GnRHR) small molecule agonists, calcium flux assay in GnRHR-HEK293 cells (AID 1920063); note: nearly all actives have a fitted effect of over 35% in size
# Chain of Gonadotropin-releasing hormone receptor (Homo sapiens) (P30968 whole entry, looked up): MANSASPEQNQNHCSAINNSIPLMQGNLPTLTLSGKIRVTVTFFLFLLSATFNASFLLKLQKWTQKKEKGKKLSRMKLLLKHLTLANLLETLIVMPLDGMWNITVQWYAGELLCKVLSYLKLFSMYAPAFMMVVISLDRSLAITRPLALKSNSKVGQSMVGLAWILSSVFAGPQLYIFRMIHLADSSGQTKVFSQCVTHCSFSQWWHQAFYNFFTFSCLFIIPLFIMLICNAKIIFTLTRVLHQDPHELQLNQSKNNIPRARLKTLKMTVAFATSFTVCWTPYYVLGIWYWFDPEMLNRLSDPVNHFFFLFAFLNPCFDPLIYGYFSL
# How it was run: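 Stable human GnRHR HEK293 line. 18 h plating, then calcium dye for 1 h at 37 C. Agonist-mode compound addition from DMSO stocks; fluorescence monitored 3 min.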
# [4] = p53 small molecule agonists, cell-based qHTS assay with human liver microsomes (AID 1963577);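 note: p53 response element beta-lactamase reporter cells with liver microsomes plus NADPH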
# How it was run: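 In this qHTS, p53 response-element beta-lactamase cells receive test compound together with a microsome/NADPH activating system (0.5 mg/mL final each) and are incubated 16 h at 37 C before LiveBLAzer fluorescence detection.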
# [5] = p53 small molecule agonists, cell-based qHTS assay with human liver microsomes: qHTS cell viability counter screen (AID 1963579); note: nearly all actives have a fitted effect of over 45% in size
# How it was run: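 Metabolically activated exposure: compounds, human liver microsomes and NADPH (0.5 mg/mL final apiece) were added to p53RE-bla cells seeded 5 h earlier, left 16 h at 37 C, and then assessed for viability by CellTiter-Glo luminescence.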
# [6] = p53 small molecule agonists, cell-based qHTS assay with rat liver microsomes: qHTS cell viability counter screen (AID 1963580); note: nearly all actives have a fitted effect of over 45% in size
# How it was run: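 Cytotoxicity counter screen: intracellular ATP read by CellTiter-Glo luminescence in the p53 reporter wells. HCT-116 p53RE-bla cells were treated for 16 h at 37 C alongside rat liver microsomes and NADPH, each 0.5 mg/mL final.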
# [7] = p53 small molecule agonists, cell-based qHTS assay: qHTS cell viability counter screen (AID 1963581); note: nearly all actives have a fitted effect of over 45% in size
# How it was run: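 qHTS counter screen: 16 h compound exposure at 37 C of p53RE-bla HCT-116 cells (4,000 per well, seeded 5 h prior), cell viability by ATP luminescence.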
# [8] = p53 small molecule agonists, cell-based qHTS assay (AID 1963582; active = well fitted activation curve with a large enough effect in the signal ratio in the repeat runs, not every such curve was filed as active; the % refers to the signal ratio)
# How it was run: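 Measured: fluorescence from cleaved LiveBLAzer substrate. System: p53RE-bla cells, 16 h compound treatment at 37 C, 2 h substrate step at room temperature.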
# [9] = molecular target: 5-hydroxytryptamine receptor 2A (Homo sapiens) (UniProt P28223); test: 5-hydroxytryptamine receptor 2A (HTR2A) small molecule antagonists, cell-based qHTS assay (AID 1963586); note: nearly all actives have a fitted effect of over 45% in size; note: potency is the fitted concentration of half-maximal effect
# Chain of 5-hydroxytryptamine receptor 2A (Homo sapiens) (P28223 whole entry, looked up): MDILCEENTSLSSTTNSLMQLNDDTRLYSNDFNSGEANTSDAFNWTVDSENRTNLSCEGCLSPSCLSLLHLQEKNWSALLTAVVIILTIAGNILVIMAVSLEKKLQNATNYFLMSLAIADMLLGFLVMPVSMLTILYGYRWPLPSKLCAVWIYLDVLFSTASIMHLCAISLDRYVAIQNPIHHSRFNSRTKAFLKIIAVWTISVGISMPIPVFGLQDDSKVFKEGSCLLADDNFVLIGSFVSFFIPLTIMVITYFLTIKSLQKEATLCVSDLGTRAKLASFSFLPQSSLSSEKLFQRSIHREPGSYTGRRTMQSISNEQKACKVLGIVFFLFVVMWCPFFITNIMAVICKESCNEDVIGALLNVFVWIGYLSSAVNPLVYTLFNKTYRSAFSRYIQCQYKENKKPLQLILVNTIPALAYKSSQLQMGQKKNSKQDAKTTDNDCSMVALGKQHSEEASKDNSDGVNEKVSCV
# How it was run: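 CHO cells stably expressing human HTR2A were plated for 18 h at 37 C, then loaded with calcium dye for 1 h. Compounds were preincubated 5 min at room temperature before DOI (4 nM solution) was added. Kinetic fluorescence was read for 3 min.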
# [10] = molecular target: 5-hydroxytryptamine receptor 2A (Homo sapiens) (UniProt P28223); test: 5-hydroxytryptamine receptor 2A (HTR2A) small molecule agonists, cell-based qHTS assay (AID 1963587); note: nearly all actives have a fitted effect of over 30% in size; note: potency is the fitted concentration of half-maximal effect
# How it was run: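 Kinetic calcium-flux fluorescence (2 min, 1 sec intervals) after compound addition in agonist mode. HTR2A-CHO cells were cultured 18 h, then dye-loaded 1 h at 37 C.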
# [11] = molecular target: Muscarinic acetylcholine receptor M1 (Homo sapiens) (UniProt P11229); test: Cholinergic receptor muscarinic 1 (CHRM1) small molecule antagonists, cell-based qHTS assay (AID 1963588); note: nearly all actives have a fitted effect of over 40% in size; note: potency is the fitted concentration of half-maximal effect
# Chain of Muscarinic acetylcholine receptor M1 (Homo sapiens) (P11229 whole entry, looked up): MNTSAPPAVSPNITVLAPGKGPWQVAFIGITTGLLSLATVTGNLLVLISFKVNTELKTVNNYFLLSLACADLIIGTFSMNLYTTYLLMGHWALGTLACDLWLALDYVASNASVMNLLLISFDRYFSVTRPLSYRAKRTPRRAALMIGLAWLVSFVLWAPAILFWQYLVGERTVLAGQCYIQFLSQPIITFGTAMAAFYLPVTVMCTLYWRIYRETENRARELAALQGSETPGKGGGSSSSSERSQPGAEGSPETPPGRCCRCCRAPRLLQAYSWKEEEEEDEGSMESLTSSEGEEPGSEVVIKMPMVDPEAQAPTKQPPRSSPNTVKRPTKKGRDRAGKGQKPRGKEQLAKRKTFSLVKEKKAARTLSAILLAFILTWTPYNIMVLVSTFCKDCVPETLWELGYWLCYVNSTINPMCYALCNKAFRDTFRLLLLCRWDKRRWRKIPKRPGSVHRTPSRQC
# How it was run: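 Compounds were tested at 15 concentrations in three independent runs. Dye-loaded CHRM1-CHO cells were exposed 5 min at room temperature before stimulation by acetylcholine added at 50nM. Intracellular calcium was read kinetically on FDSS for 3 min.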
# [12] = molecular target: Muscarinic acetylcholine receptor M1 (Homo sapiens) (UniProt P11229); test: Cholinergic receptor muscarinic 1 (CHRM1) small molecule agonists, cell-based qHTS assay (AID 1963589); note: nearly all actives have a fitted effect of over 35% in size
# How it was run: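 Kinetic fluorescence (1 s intervals) of calcium-sensitive dye in human M1 CHO cells after compound addition; cells pre-incubated 18 h at 37 C/5% CO2 and dye-loaded 1 h.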
# [13] = cAMP Responsive Elements (CRE) small molecule agonists, cell-based qHTS assay (AID 1963590)
# How it was run: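 Test agents in DMSO were incubated 3 h at 37 C/5% CO2 with CRE-bla HEK 293T cells seeded 18 h earlier; LiveBLAzer B/G FRET substrate was added and read after 2 h at room temperature.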
# [14] = cAMP Responsive Elements (CRE) small molecule antagonists, cell-based qHTS assay (AID 1963591; active = well fitted inhibition curve with a large enough effect in the signal ratio in the repeat runs, not every such curve was filed as active; the % refers to the signal ratio)
# How it was run: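 Reporter line CRE-bla HEK 293T in dialyzed-FBS DMEM; cells preincubated 18 h, treated 3 h with compound plus NKH477 (0.25 uM final); LiveBLAzer FRET, 2 h RT.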
# [15] = molecular target: D(2) dopamine receptor (Homo sapiens) (UniProt P14416); test: Dopamine D2 receptor (DRD2) small molecule agonists, cell-based qHTS assay (AID 1963594); note: nearly all actives have a fitted effect of over 35% in size
# Chain of D(2) dopamine receptor (Homo sapiens) (P14416 whole entry, looked up): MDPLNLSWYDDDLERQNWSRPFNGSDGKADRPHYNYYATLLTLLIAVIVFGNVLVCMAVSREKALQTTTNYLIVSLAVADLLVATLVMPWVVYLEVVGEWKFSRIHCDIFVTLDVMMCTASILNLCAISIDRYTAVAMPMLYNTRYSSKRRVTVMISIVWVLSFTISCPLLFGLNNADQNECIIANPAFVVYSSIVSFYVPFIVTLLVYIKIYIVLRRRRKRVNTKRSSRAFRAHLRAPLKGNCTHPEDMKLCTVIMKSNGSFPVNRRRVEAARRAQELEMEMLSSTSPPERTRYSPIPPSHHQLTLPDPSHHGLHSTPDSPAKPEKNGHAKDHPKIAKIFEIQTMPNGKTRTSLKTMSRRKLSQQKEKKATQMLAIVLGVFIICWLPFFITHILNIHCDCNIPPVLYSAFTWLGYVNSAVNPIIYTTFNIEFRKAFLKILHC
# How it was run: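 cAMP accumulation in DRD2-HEK293 cells measured by HTRF after 1 h detection; compounds added 10 min before NKH477 (200nM […]) forskolin-analogue stimulation, 30 min at room temperature, with Ro20-1724 present at 0.1 mM final.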
# [16] = molecular target: D(2) dopamine receptor (Homo sapiens) (UniProt P14416); test: Dopamine D2 receptor (DRD2) small molecule antagonists, cell-based qHTS assay (AID 1963595; active = well fitted inhibition curve with a large enough effect in the signal ratio in the repeat runs, with a control signal flat; the % refers to the signal ratio)
# How it was run: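 DRD2-HEK293; 0.1 mM Ro20-1724; cpd 10 min RT; NKH477 200 nM + quinpirole 12 nM, 30 min RT; HTRF cAMP (cAMP-d2/anti-cAMP cryptate), 665/620 nm ratio after 1 h.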
# [17] = p53 small molecule agonists, cell-based qHTS assay with rat liver microsomes (AID 1963578)
# How it was run: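 Agonist mode in p53RE-bla reporter cells, with compounds co-incubated 16 h at 37 C alongside 0.5 mg/mL rat liver microsomes and 0.5 mg/mL NADPH (final), followed by a 2 h LiveBLAzer detection step.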
# [18] = G protein-coupled receptor (GPCR) small molecule agonists, calcium flux assay: HEK293 wild type cell line counter screen (AID 1920065)
# How it was run: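 Following 18 h incubation at 37 C/5% CO2, plates got calcium dye for 1 h; compounds, ATP or DMSO were then pinned in and fluorescence followed kinetically (480/540 nm).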
# [19] = molecular target: Beta-2 adrenergic receptor (Homo sapiens) (UniProt P07550); test: Adrenergic beta2 receptor (ADRB2) small molecule antagonists, cell-based qHTS assay (AID 1963592); note: series mostly up to about 92 µM; nearly all actives have a fitted effect of over 50% in size
# Chain of Beta-2 adrenergic receptor (Homo sapiens) (P07550 whole entry, looked up): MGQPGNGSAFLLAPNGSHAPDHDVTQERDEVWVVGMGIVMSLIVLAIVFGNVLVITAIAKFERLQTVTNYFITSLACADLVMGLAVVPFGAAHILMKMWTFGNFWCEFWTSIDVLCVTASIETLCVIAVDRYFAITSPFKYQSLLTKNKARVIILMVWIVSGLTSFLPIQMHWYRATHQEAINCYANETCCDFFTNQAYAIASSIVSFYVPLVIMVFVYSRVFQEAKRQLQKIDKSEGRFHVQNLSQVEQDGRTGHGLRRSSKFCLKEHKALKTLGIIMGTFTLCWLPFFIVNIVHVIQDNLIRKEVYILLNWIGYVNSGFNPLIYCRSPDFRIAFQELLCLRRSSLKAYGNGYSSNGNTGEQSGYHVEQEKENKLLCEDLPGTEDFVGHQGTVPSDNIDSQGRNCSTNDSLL
# How it was run: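 Assay format: CHO-ADRB2 cells, 18-20hr seeding at 37C/5% CO2, then compound plus 1nM isoproterenol agonist mix for 0.5hr RT. Homogeneous time-resolved fluorescence cAMP detection after 1hr, expressed as 665/615 nm ratio.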
# [20] = molecular target: Beta-2 adrenergic receptor (Homo sapiens) (UniProt P07550); test: Adrenergic beta2 receptor (ADRB2) small molecule agonists, cell-based qHTS assay (AID 1963593);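 note: CHO cells stably overexpressing human ADRB2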
# How it was run: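 CHO cells stably over-expressing ADRB2 were plated overnight at 37C, then dosed with compounds plus a stimulation mix containing 100uM IBMX and 25uM Ro-20-1724 for 0.5hr at room temperature. cAMP was measured by HTRF competition, 1hr.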
SMILES,Potency [1],Potency [2],Potency [3],Potency [4],Potency [5],Potency [6],Potency [7],Potency [8],Potency [9],Potency [10],Potency [11],Potency [12],Potency [13],Potency [14],Potency [15],Potency [16],Potency [17],outcome [18],Potency [19],Potency [20]
CC1(C)OC[C@@H](COC(=O)CCc2ccc(OC[C@@H](O)CNCCNC(=O)N3CCOCC3)cc2)O1,inactive,inactive,inactive,inactive,inactive,inactive,inactive,inactive,inactive,inactive,inactive,inactive,inactive,inactive,inactive,inactive,,,,
C[C@@H]1O[C@@H](O[C@@H]2[C@@H](O)[C@H](OCCc3ccc(O)c(O)c3)O[C@H](CO[C@@H]3O[C@H](CO)[C@@H](O)[C@H](O)[C@H]3O)[C@H]2OC(=O)/C=C/c2ccc(O)c(O)c2)[C@H](O)[C@H](O)[C@H]1O,inactive,inactive,inactive,inactive,,inactive,inactive,inactive,,inactive,inactive,,inactive,inactive,,inactive,inactive,,,
CO[Si](CCC1CCC2OC2C1)(OC)OC (centres undefined),inactive,inactive,inactive,inactive,inactive,inactive,inactive,inactive,inactive,inactive,inactive,inactive,inactive,,inactive,inactive,inactive,inactive,inactive,
CCN(CC)c1ccc(N)cc1,22.3 µM (active),31.5 µM (active),inactive,inactive,,inactive,inactive,inactive,inactive,inactive,inactive,inactive,,,,,inactive,,inactive,
Cc1cccc([N+](=O)[O-])c1C(=O)O,inactive,inactive,inactive,inactive,,inactive,inactive,inactive,inactive,inactive,,inactive,inactive,inactive,inactive,inactive,inactive,,inactive,
CC(C)OCC1CO1 (centres undefined),inactive,30.5 µM (active),inactive,inactive,,inactive,,inactive,inactive,inactive,inactive,inactive,inactive,inactive,inactive,inactive,,,inactive,
Cc1c(N)cccc1Cl,inactive,inactive,inactive,inactive,inactive,inactive,inactive,inactive,inactive,inactive,inactive,inactive,inactive,inactive,inactive,inactive,inactive,inactive,inactive,
CC(C)=CCC/C(C)=C\C#N,inactive,inactive,inactive,inactive,inactive,inactive,inactive,inactive,inactive,inactive,inactive,inactive,inactive,inactive,inactive,inactive,inactive,inactive,inactive,
c1ccc(C[P+](c2ccccc2)(c2ccccc2)c2ccccc2)cc1,inactive,inactive,inactive,inactive,,,inactive,,inactive,inactive,4.72 µM (active),inactive,,,inactive,,inactive,,inactive,inactive
CCOC(=O)/C=C/C(=O)O,inactive,61.1 µM (active),inactive,,inactive,inactive,inactive,,,,inactive,inactive,inactive,inactive,inactive,inactive,inactive,,inactive,inactive
CCCCCCCCCCCCCCN(CCO)CCO,27.3 µM (active),inactive,inactive,inactive,,inactive,inactive,,inactive,21.9 µM (active),,,,,inactive,inactive,inactive,,inactive,
CCCCCCCCCCCCCCCC[N+](C)(C)CCN(Cc1ccc(OC)cc1)c1ncccn1,26.6 µM (active),inactive,inactive,inactive,inactive,inactive,inactive,inactive,,inactive,inactive,inactive,,,inactive,,,,inactive,
Nc1nc2c(ncn2CCC(CO)CO)c(=O)[nH]1,inactive,inactive,inactive,,inactive,inactive,inactive,inactive,,,,,inactive,,,inactive,,,inactive,inactive
CCCSS/C(CCO)=C(\C)N(C=O)Cc1cnc(C)nc1N,inactive,29.8 µM (active),inactive,inactive,inactive,inactive,,,inactive,inactive,inactive,inactive,inactive,inactive,,inactive,,,inactive,inactive
COc1cc(C(=O)NCCCCCC(=O)O)cc(OC)c1OC,inactive,inactive,inactive,inactive,inactive,inactive,inactive,inactive,inactive,inactive,inactive,inactive,inactive,inactive,,inactive,inactive,inactive,inactive,
CC[C@@]1(O)C(=O)OCc2c1cc1n(c2=O)Cc2c-1nc1ccccc1c2/C=N/OC(C)(C)C,inactive,inactive,inactive,inactive,,inactive,inactive,,5.79 µM (active),inactive,20.5 µM (active),inactive,,,,inactive,inactive,,inactive,
CCCCCCCCCCOC(C)=O,inactive,inactive,inactive,inactive,inactive,inactive,inactive,inactive,,inactive,inactive,inactive,inactive,inactive,inactive,inactive,,,inactive,inactive
NCCS,inactive,inactive,inactive,inactive,inactive,inactive,inactive,inactive,inactive,inactive,inactive,inactive,inactive,,inactive,inactive,inactive,inactive,inactive,
